Potency data for 26 compounds are collected here from PubChem BioAssay AID485364 (National Center for Advancing Translational Sciences (NCATS), 2010).

The campaign covered roughly 360,000 compounds. About 11,000 (3.1%) were called active. Where a call stands in place of a potency, no number is given. About 4% were inconclusive and are not listed. Calls come from the whole dose curve; as a rule, active = well fitted inhibition curve with a large enough effect; inconclusive = small, poorly fitted or top-dose-only effect; inactive = no such curve, though single readings can be large or run the other way. Many of the other results were omitted from the sample, so actives are more common in it than they were.
Potency is the fitted concentration of half-maximal effect.

This experiment concerns the target Schistosoma mansoni thioredoxin glutathione reductase (TGR) (UniProt Q962Y6). The experiment in a line: qHTS Assay for the Inhibitors of Schistosoma Mansoni Peroxiredoxins. Note: nearly all actives have a fitted effect of over 60% in size. The conditions noted are these: purified TGR, DTNB reduction, TNB absorbance 405 nm; series mostly up to 114 µM. A digest of the protocol:
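First, TGR (20 nM dispensed) and NADPH were mixed with compound. Second, a 15 min room-temperature incubation followed. Third, further NADPH and then DTNB were added to start the reaction. Finally, TNB absorbance was monitored kinetically.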
For the compound `COc1ccc(-n2c(=O)c3sc4ccccc4c3n(CC(=O)Nc3cccc(C)c3)c2=O)cc1`, the Potency result was “inactive”. Take `CC(C)NC(=O)c1nn(-c2ccccc2F)nc1CO`: the Potency result was “inactive”. For the compound `COc1ccc(C2c3c(oc4ccccc4c3=O)C(=O)N2Cc2ccc3c(c2)OCO3)cc1` (stereo unspecified), the Potency entry is “inactive”.

Take `COc1ccc(NC(=O)c2ccc3nc(C(C)C)oc3c2)cc1OC`: the Potency result was “inactive”. `CCOc1ccc(NC(=O)c2c(NCc3cccc(OC)c3OC)sc3c2CCC3)cc1`: the Potency result was “inactive”. Regarding `O=S(=O)(c1ccc(Br)cc1)c1nc(-c2ccccc2)oc1N1CCOCC1`, the Potency entry is “inactive”. To `COc1cc(OC)cc(C(=O)OCC(=O)Nc2sccc2C(N)=O)c1` belongs “inactive”; to `O=C(NN1C(=O)C2C3C=CC(O3)C2C1=O)c1ccncc1` (stereo unspecified), 20 µM (active). As for `Cc1ccc(OCCSc2nc(-c3cccs3)nc3cc(=O)[nH]n23)cc1Cl`, the Potency entry is “inactive”.

Turning to `O=C(/C=C/c1ccc([N+](=O)[O-])o1)NNC(=O)c1ccc(F)cc1`, the Potency is 11.2 µM (active).

With `O=C(N/N=C/c1ccco1)c1csc2c1CCCC2`, the Potency was 44.7 µM (active).

`O=C(CCNC(=O)c1ccc(Br)cc1)NCC(c1ccco1)N1CCCCC1` (stereo unspecified): the Potency result is “inactive”. On to `COc1ccccc1N1CCN(C(CNC(=O)C(=O)NCc2ccc(C)cc2)c2cccnc2)CC1` (stereo unspecified), for which the Potency result was “inactive”. The result for `Cc1cc(NC(=O)Nc2ccccc2[N+](=O)[O-])no1` reads “inactive”; that for `CCCN(CCC)C(=O)Cn1c(=O)n(-c2ccc(Cl)cc2)c(=O)c2c3c(sc21)CCCCC3`, “inactive”. To `Oc1c(C=Nc2cccc3nsnc23)ccc2ccccc12` belongs 7.94 µM (active).

For `COC(=O)c1ccccc1NC(=O)c1cncc(Br)c1`, the Potency result is “inactive”. The result for `CCCNC(=O)c1ccc(Cn2c(SCC(N)=O)nc3ccccc3c2=O)cc1` reads “inactive”. The result for `Cc1nnc(SCC(=O)NCc2ccccc2Cl)c2nn(-c3ccccc3)c(C)c12` reads “inactive”; that for `Cc1ccc(S(=O)(=O)N(Cc2nc(-c3ccc(Cl)cc3)no2)C2CCCCC2)cc1`, “inactive”. `O=C(NNC(=O)c1ccc(-n2cncn2)c([N+](=O)[O-])c1)c1ccccc1`: the Potency result is “inactive”. To `Cc1ccc(C2c3[nH]c4ccccc4c3CCN2C(=O)c2cccc(C)c2)cc1` (stereo unspecified) belongs “inactive”.

On to `Cc1ccc(-n2nnnc2CNC(=O)c2ccccc2C)cc1C`, for which the Potency entry is “inactive”. Turning to `CCOc1cc(C2c3c(-c4ccc(Br)cc4)n[nH]c3C(=O)N2c2ccc(Cl)cc2)ccc1O` (stereo unspecified), the Potency entry was “inactive”. For `CSCCC1NC2(C(=O)Nc3ccc(Cl)cc32)[C@@H]2C(=O)N(C3CCCC3)C(=O)[C@H]12` (stereo partly specified), the Potency was 31.6 µM (active). Turning to `Cc1ccc(C(=O)N2CC(=O)Nc3ccccc32)o1`, the Potency result was “inactive”.
